# Over roughly 1,000 compounds, “relative growth in counter assay (no AraC = 100%, AraC + DMSO = 0%)” has its median near -1.1; the highest 2% begin near 20. The sample holds the highest values, similar compounds and a random draw of the others, so the mix is not that of the screen.
# Test system: HEK293FT dCK*-only
# Experiment: relative growth in counter assay (no AraC = 100%, AraC + DMSO = 0%); higher = more growth rescue independent of IKZF1
# Settings: compound concentration: 5 uM; AraC concentration: 0.3 uM; overnight pretreatment + 4 days AraC
# Procedure: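 Growth recovery screen of the molecular-glue-like (Specs) library. HEK293FT cells expressing a dCK*-IKZF1 fusion (primary) or dCK* alone (counter) were pretreated overnight with compound at 5 uM, then given 0.3 uM AraC for 4 days. Hoechst nuclei were counted by imaging. Primary: normalised to pomalidomide (100%) and DMSO (0%), mean of 2 replicates. Counter: normalised to no-AraC (100%) and AraC+DMSO (0%), single replicate.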
row,Structure (SMILES),relative growth in counter assay [%]
1,Cc1cc(C)nc(NS(=O)(=O)c2ccc(NC(=O)CCN3C(=O)c4ccccc4C3=O)cc2)n1,-7.05
2,NC(=O)CN1CCC(Cc2cccc(Nc3nccs3)n2)CC1,-23.2
3,Cc1nc(Nc2cccc(C3CCN(CC(=O)N4CCC(C)CC4)CC3)n2)sc1C,26.6
4,CC(C)(C)C(=O)N1CCC(Cc2ccc(Nc3ncc(-c4ccc(F)cc4)s3)nc2)CC1,12.2
5,COc1ccc(NC(=O)CN2CCC(c3cccc(Nc4nc(C)cs4)n3)CC2)cc1,13.8
6,Cc1cc(C)nc(NS(=O)(=O)c2ccc(NC(=O)CSc3nnnn3-c3ccccc3)cc2)n1,1.47
7,CCCC(C)C(=O)Nc1ccc(S(=O)(=O)Nc2nccc(C)n2)cc1 (stereo not drawn),-3.64
8,Cc1cc(NS(=O)(=O)c2ccc(NC(=O)C3COc4ccccc4O3)cc2)nc(C)n1 (stereo not drawn),-10.4
9,COc1ccc(C(=O)Nc2ccc(S(=O)(=O)Nc3ccccn3)cc2)cc1OC,2.76
10,COc1ccc2[nH]c3nc(SCC(=O)Nc4cccc(F)c4)nnc3c2c1,-13.9
11,Cc1nc(Nc2cccc(C3CN(C(=O)c4cn5cccc(C)c5n4)CCO3)n2)sc1C (stereo not drawn),2.16
12,CC(C)CC(=O)N1CCCC1c1csc(Nc2ccccn2)n1 (stereo not drawn),-4
13,Cc1ccn(CCC(=O)N2CCOC(c3cccc(Nc4ncc(C)s4)n3)C2)n1 (stereo not drawn),-1.16
14,CC(=O)Oc1cccc(N2C(=O)c3ccc(Oc4ccc(N)cc4)cc3C2=O)c1,-2.02
15,COc1ccc(N2CC(C(=O)Nc3ccc(S(=O)(=O)Nc4nc(C)cc(C)n4)cc3)CC2=O)cc1 (stereo not drawn),7.32
16,COCC(=O)N1CCC(c2cccc(Nc3nc(C)cs3)n2)CC1,14
17,Cc1csc(Nc2cccc(C3CCCN3C(=O)c3cnc(C)nc3C)n2)n1 (stereo not drawn),-4.08
18,O=C(Nc1ccc(S(=O)(=O)Nc2ncccn2)cc1)Oc1ccccc1,-1.98
19,CC(=O)N1CCC(Cc2cccc(Nc3nc(C)cs3)n2)CC1,24.3
20,COc1cccc(C(=O)Nc2ccc(S(=O)(=O)Nc3cc(C)nc(C)n3)cc2)c1,0.7
21,CN(CC(=O)N1CCOC(c2cccc(Nc3nccs3)n2)C1)Cc1ccccc1F (stereo not drawn),0.79
22,O=C(C1CNCCO1)N1CCC(c2cccc(Nc3ncc(-c4ccccc4)s3)n2)CC1 (stereo not drawn),1.14
23,O=C(/C=C/c1ccccc1)N1CCCC1c1csc(Nc2ccccn2)n1 (stereo not drawn),-3.28
24,Cc1cnc(NC(=O)CN2CCC(c3cccc(Nc4nc(C)c(C)s4)n3)CC2)s1,24.2
25,Cc1csc(Nc2cccc(CC3CCN(CC(=O)N(C)C)CC3)n2)n1,7.9

row,Structure (SMILES),relative growth in counter assay [%]
1,Cc1cc(C)c2[nH]c3nc(SCC(=O)Nc4ccc(Cl)cc4)nnc3c2c1,-17.9
2,CCCOc1ccccc1C(=O)Nc1ccc(S(=O)(=O)Nc2nc(C)cc(C)n2)cc1,2.83
3,O=C(Nc1ccc(S(=O)(=O)Nc2ccccn2)cc1)c1cccc(Cl)c1,-0.42
4,COc1cc2c(cc1CCC(=O)N1CCCC1c1cccc(Nc3nccs3)n1)CCC2 (stereo not drawn),-3.49
5,O=C(O)CCOCCOCCNc1ccc2c(c1)C(=O)N(C1CCC(=O)NC1=O)C2=O (stereo not drawn),-0.35
6,Cc1cnc(Nc2cccc(C3CCN(CC(=O)Nc4c(F)cccc4F)CC3)n2)s1,-16.6
7,CC(C)(C)CC(=O)Nc1ccc(S(=O)(=O)Nc2ncccn2)cc1,-0.2
8,O=C(CS(=O)(=O)c1ccccc1)Nc1ccc(S(=O)(=O)Nc2ncccn2)cc1,8.67
9,CCCc1cnc(Nc2cccc(C3CN(C(=O)C4CCCCC4)CCO3)n2)s1 (stereo not drawn),-12.3
10,Cc1csc(Nc2cccc(C3CCCN3C(=O)c3ccc4[nH]c(C(C)C)nc4c3)n2)n1 (stereo not drawn),30.5
11,Cc1ccc(Oc2cccc(N3C(=O)c4ccc(Oc5ccc(N)cc5)cc4C3=O)c2)cc1C,-3.99
12,Cc1ccnc(NS(=O)(=O)c2ccc(NC(=O)C3c4ccccc4Oc4ccccc43)cc2)n1,-3.45
13,Cc1ccnc(Nc2nc(-c3sc(NC(=O)c4ccccc4)nc3C)cs2)c1,68.2
14,Cc1csc(Nc2cccc(C3CN(C(=O)CCOc4ccccc4C)CCO3)n2)n1 (stereo not drawn),49.2
15,O=C(CO)N1CCC(c2cccc(Nc3ncc(-c4ccccc4)s3)n2)CC1,-21.4
16,CC(=O)N1CCCC1c1csc(Nc2ccccn2)n1 (stereo not drawn),6.68
17,O=C1c2ccc(Oc3ccc(NC(=O)C(F)(F)F)cc3)cc2C(=O)N1c1ccc(O)cc1,-3.44
18,CC(=O)Nc1ccc(S(=O)(=O)Nc2ncccn2)cc1,-1.98
19,Cc1ccc(C)c(OCCCC(=O)Nc2ccc(S(=O)(=O)Nc3ncccn3)cc2)c1,-2.63
20,COc1ccc(CCC(=O)N2CCOC(c3cccc(Nc4nc(C)cs4)n3)C2)cc1 (stereo not drawn),19.5
21,NCC(=O)N1CCC(c2cccc(Nc3ncc(Cl)s3)n2)CC1,-23.9
22,CC(C)(C)c1ccccc1OCC(=O)Nc1ccc(S(=O)(=O)Nc2ccccn2)cc1,4.41
23,Cn1nccc1/C=C/C(=O)N1CCCC(c2cc3ccccc3c(Nc3nccs3)n2)C1 (stereo not drawn),-13.3
24,CC(C)C(=O)N1CCCC1c1csc(Nc2ccccn2)n1 (stereo not drawn),6.43
25,COCC(=O)N1CCCC1c1cccc(Nc2ncc(C)s2)n1 (stereo not drawn),0.29

row,Structure (SMILES),relative growth in counter assay [%]
1,O=C(COc1ccc(F)cc1)N1CCC(c2cccc(Nc3nccs3)n2)CC1,6.47
2,Cc1ccnc(NS(=O)(=O)c2ccc(NC(=O)c3ccco3)cc2)n1,3.62
3,Cc1csc(Nc2cccc(C3CCCN3C(=O)c3ccc4c(c3)CCCN4C)n2)n1 (stereo not drawn),13.3
4,COc1ccccc1OCC(=O)Nc1ccc(S(=O)(=O)Nc2nc(C)cc(C)n2)cc1,-7.04
5,CCCc1cnc(Nc2cccc(C3CCN(C(=O)C4CCCCC4)CC3)n2)s1,-19.4
6,Cc1cnc(Nc2cccc(C3CN(C(=O)Cc4ccccc4)CCO3)n2)s1 (stereo not drawn),-5.45
7,O=[N+]([O-])c1ccc(S(=O)(=O)Nc2ccc(S(=O)(=O)Nc3ncccn3)cc2)cc1,0.33
8,Cc1ccc2[nH]nc(C(=O)N3CCCC3c3cccc(Nc4nc(C)cs4)n3)c2c1 (stereo not drawn),2.1
9,COc1ccc(CCC(=O)N2CCOC(c3cccc(Nc4ncc(C)s4)n3)C2)cc1 (stereo not drawn),9.66
10,COc1cccc(CC(=O)N2CCC(c3cccc(Nc4nc(C)c(C)s4)n3)CC2)c1,2.52
11,COCC(=O)N1CCOC(c2cccc(Nc3nc(C)cs3)n2)C1 (stereo not drawn),2.47
12,CC(=O)Nc1ccc(S(=O)(=O)N(Cc2ccccc2)c2ccccn2)cc1,21
13,O=C(Nc1ccc(S(=O)(=O)Nc2ncccn2)cc1)c1ccc(Br)cc1,1.1
14,Cc1ccc(Oc2ccc3c(c2)C(=O)N(c2ccc(C(N)=O)cc2)C3=O)cc1C,3.9
15,COc1cccc(OC)c1C(=O)N1CCOC(c2cccc(Nc3nc(C)cs3)n2)C1 (stereo not drawn),10.3
16,Cc1cc(NS(=O)(=O)c2ccc(NC(=O)c3ccccc3)cc2)nc(C)n1,0.4
17,Cc1cnc(Nc2cccc(C3CN(C(=O)CCC4CCCCC4)CCO3)n2)s1 (stereo not drawn),-1.73
18,CCCC(=O)Nc1ccc(S(=O)(=O)Nc2nc(C)cc(C)n2)cc1,-9.14
19,COCC(C)NC(=O)CN1CCC(c2cccc(Nc3nccs3)n2)CC1 (stereo not drawn),-1.53
20,CCOc1ccccc1OCC(=O)Nc1ccc(S(=O)(=O)Nc2ncccn2)cc1,2.46
21,CC1(C)C=C(CC(=O)N2CCOC(c3cccc(Nc4nccs4)n3)C2)CC(C)(C)N1 (stereo not drawn),6.81
22,Cc1cnc(Nc2cccc(C3CN(C(=O)C45CC6CC(CC(C6)C4)C5)CCO3)n2)s1 (stereo not drawn),-1.75
23,COc1ccc(-c2csc(Nc3ccc(S(=O)(=O)Nc4nc(C)cc(C)n4)cc3)n2)cc1,-6.81
24,CN(C)CC(=O)N1CCCC1c1cccc(Nc2nccs2)n1 (stereo not drawn),-0.55
25,Cc1cnc(NC(=O)CN2CCC(c3cccc(Nc4ncc(C)s4)n3)CC2)s1,-16.5

row,Structure (SMILES),relative growth in counter assay [%]
1,Cc1csc(Nc2cccc(C3CN(C(=O)CCC4CCCC4)CCO3)n2)n1 (stereo not drawn),32.3
2,CC(=O)Nc1ccc(C(=O)Nc2ccc(S(=O)(=O)Nc3nccc(C)n3)cc2)cc1,-3.58
3,COc1cc(NS(=O)(=O)c2ccc(Nc3nc(-c4c(C)nc5ncccn45)cs3)cc2)nc(OC)n1,2.39
4,Cc1cccc(Nc2nc(-c3sc(NC(=O)c4ccccc4)nc3C)cs2)n1,60.5
5,O=C(O)CCOCCOCCOCCNc1cc2c(cc1F)C(=O)N(C1CCC(=O)NC1=O)C2=O (stereo not drawn),0.94
6,Cc1ccc(S(=O)(=O)Nc2ccc(S(=O)(=O)Nc3nccc(C)n3)cc2)cc1,-5.66
7,O=C(C1CCCCC1)N1CCOC(c2cccc(Nc3nccs3)n2)C1 (stereo not drawn),-5.66
8,Cc1ccnc(NS(=O)(=O)c2ccc(NC(=O)c3ccc(-c4ccccc4)cc3)cc2)n1,0.76
9,CC(C)(C)c1ccccc1OCC(=O)Nc1ccc(S(=O)(=O)Nc2ncccn2)cc1,-1.93
10,CCOCCC(=O)Nc1ccc(S(=O)(=O)Nc2nccc(C)n2)cc1,-2.85
11,COc1ccc(C(=O)Nc2ccc(S(=O)(=O)Nc3cc(C)nc(C)n3)cc2)cc1,-14
12,O=C(O)CCOCCOCCOCCOCCNc1ccc2c(c1)C(=O)N(C1CCC(=O)NC1=O)C2=O (stereo not drawn),9.95
13,O=C1CCC(N2C(=O)c3cccc(N4CCC(C(=O)O)CC4)c3C2=O)C(=O)N1 (stereo not drawn),3.86
14,Cc1cc(C)nc(NS(=O)(=O)c2ccc(NS(=O)(=O)/C=C/c3ccccc3)cc2)n1,5.62
15,CC(=O)N1CCC(Cc2cccc(Nc3nccs3)n2)CC1,-8.99
16,O=C(C1CCCCC1)N1CCOC(c2cccc(Nc3ncc(Cc4ccc(F)cc4)s3)n2)C1 (stereo not drawn),-1.26
17,O=C(CN1C(=O)c2ccccc2C1=O)Nc1ccc(S(=O)(=O)Nc2ncccn2)cc1,-1.34
18,Cc1cc(NS(=O)(=O)c2ccc(NC(=O)COc3ccc(C(C)C)cc3)cc2)nc(C)n1,-0.57
19,Cc1cnc(Nc2cccc(C3CN(C(=O)c4ccccn4)CCO3)n2)s1 (stereo not drawn),-7.73
20,CC(C)(N)C(=O)N1CCC(c2cccc(Nc3ncc(CC(F)(F)F)s3)n2)CC1,-21.1
21,CCC(Oc1ccccc1)C(=O)Nc1ccc(S(=O)(=O)Nc2ncccn2)cc1 (stereo not drawn),27.4
22,Cc1csc(Nc2cccc(C3CN(C(=O)COc4c(C)cccc4C)CCO3)n2)n1 (stereo not drawn),1.27
23,Cc1cnc(Nc2cccc(C3CCN(C(=O)C4CCC4)CC3)n2)s1,-21

# Reference: the supplement of paper PMC12340641
